Measurements taken from PubChem BioAssay AID1508607 (The Scripps Research Institute Molecular Screening Center, 2020).
The whole screen tested about 2,300 compounds, of which about 20 (0.9%) were called active. This excerpt belongs to a sample that is enriched for actives. Values without a mark were called inactive.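 How the source made its calls: active means mean percent activation across replicates above the counterscreen hit cutoff of 9.17%; inactive means the rest.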

Biological target: Glucose-dependent insulinotropic receptor (Homo sapiens) (UniProt Q8TDV5)
Assay: off-target GPR119 activation – cell-based, PathHunter beta-arrestin, luminescence, set 2, counter-screen for GPR151 activator project, confirmation (AID 1508607);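 further: 0% = median of sample wells and 100% = wells given EA reagent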
Conditions: GPR119 PathHunter beta-arrestin cells, 90 min, at 11.2 µM, hits give high values

Chain of Glucose-dependent insulinotropic receptor (Homo sapiens) (Q8TDV5 whole entry, looked up): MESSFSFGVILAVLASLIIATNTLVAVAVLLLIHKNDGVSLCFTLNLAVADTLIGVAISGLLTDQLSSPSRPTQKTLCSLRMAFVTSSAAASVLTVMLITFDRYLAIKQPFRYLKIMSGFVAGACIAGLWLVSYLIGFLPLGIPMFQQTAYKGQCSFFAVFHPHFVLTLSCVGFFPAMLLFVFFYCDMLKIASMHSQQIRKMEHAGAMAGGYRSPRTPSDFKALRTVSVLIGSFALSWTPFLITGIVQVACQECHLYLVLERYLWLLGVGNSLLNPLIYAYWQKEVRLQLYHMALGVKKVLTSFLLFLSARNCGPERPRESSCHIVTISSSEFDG

Compound	activation
O=C(Nc1cc(C(F)(F)F)ccc1Cl)c1ccc(C(=O)C(=O)c2ccccc2)cc1	6.45%
CCOC(CNc1ncnc2sc(C)c(C)c12)OCC	0.97%
CSC1=NCCN1C(=O)COc1ccc2ccccc2c1	-1.84%
CC(=O)N1CCC(N(C(=S)Nc2cccc(Cl)c2C)C(C)C)CC1	-0.07%
CCC(=O)N1CCN(c2ccc(NC(=O)C(C)(C)C)cc2)CC1	0.46%
COc1ccc(-n2ncc3c(Nc4ccc(C(C)C)cc4)ncnc32)cc1	9.19% (active)
CC[C@@H](C(=O)C(C)[C@@H](O)[C@H](C)CCc1ccc(C)c(O)c1C(=O)O)C1OC(CC)(C2CC[C@](O)(CC)[C@H](C)O2)C[C@@H]1C (some centres not stated)	29.8% (active)
CN(C)c1ncc(/C=C2/C(=O)NC(=S)N(c3ccccc3F)C2=O)cn1	0.14%
COc1ccc(-c2nnc3sc(NC(=O)C(C)C)nn23)cc1	-0.23%
O=c1oc2ccc3ccccc3c2cc1-c1nnc(Nc2ccc(Oc3ccc4ccccc4c3Cl)c(Cl)c2)s1	0.97%
CCCCNC(=O)c1ccc(C)c(N2CCCC2=O)c1	0.14%
COc1ccc(OC)c(-n2c(O)c(/C=C3\C=CC=N3)c(=O)[nH]c2=O)c1	1.81%
COc1ccc(C2C(C(=O)OCCc3ccccc3)=C(C)NC3=C2C(=O)CCC3)cc1O (configuration not stated)	3.23%
Cc1nccc2[nH]c(=O)c(C(=O)NC3CCN(Cc4ccccc4)CC3)cc12	0.02%
COc1ccc(NS(=O)(=O)c2ccc(NC(=S)NC(C)=O)cc2)cc1	3.81%
N#C/C(=C/c1cc(Cl)ccc1Cl)c1nc2ccccc2c(=O)[nH]1	-3.12%
O=[N+]([O-])c1c(Cl)cc(O)c2c1C1C=CCC1C(c1ccc(Cl)cc1Cl)N2 (configuration not stated)	5.29%
COc1ccc(C(=O)NCC2(c3ccccc3)CCCC2)cc1[N+](=O)[O-]	-1.92%
CC(=O)Cc1nsc(Nc2cccc(Cl)c2C)n1	6.59%
COc1cc(Nc2ccnc(Nc3ccc(N4CCOCC4)cc3)n2)cc(OC)c1OC	7.31%
CCN(CC)c1ccc2cc(-c3nnc(NCc4ccc(F)cc4)s3)c(=O)oc2c1	0.77%
COCC1CCN(c2nc3nonc3nc2NC2CCCC2)CC1	2.9%
Cn1cc(SCC(=O)Nc2ccccc2C(F)(F)F)c2ccccc21	3.59%

Compound	activation
CSc1nc2sccn2c(=O)c1C(=O)NCc1ccccc1Oc1ccccc1	-1.15%
Cc1ccc2c(c1)c(=O)c1ccccc1n2CC(=O)Nc1cccc(Cl)c1C	-2.08%
Cc1ccc(S(=O)(=O)N2CCCC2CNC(=O)C(=O)NC2CCCC2)cc1 (configuration not stated)	-1.44%
CC(C)CC(=O)NCC1CCC2(CCN(Cc3ccccc3F)CC2)O1 (configuration not stated)	2.66%
Cc1cc(OCC(=O)Nc2sc(C)c(C)c2C(N)=O)ccc1Br	3.41%
N#CCCN1CCN(c2ccc(F)cc2[N+](=O)[O-])CC1	3.88%
CCC(Sc1nc(NC2CCCCC2)c2ccccc2n1)C(=O)Nc1ccc2c(c1)OCO2 (configuration not stated)	0.68%
CCN(CC)c1cc(C)c2ccccc2n1	1.75%
O=C(O/C(=C/c1nc2ccccc2n1Cc1cccc2ccccc12)c1ccc(Cl)cc1)c1ccc(Cl)cc1	-1.84%
O=C(O)c1cc([N+](=O)[O-])ccc1C(=O)Nc1cccc2ccccc12	-0.79%
Cc1ccccc1-n1cc(-c2ccccc2)[nH]c1=S	-4.28%
CC1CCN(Cc2nnnn2CC(=O)NCC2CCCO2)CC1 (configuration not stated)	4.51%
CCc1ccc(NC(=O)Cn2nnc(C(=O)OC)c2C(=O)OC)cc1	-0.08%
COc1ccc(CCNc2cc(C)nc(Nc3ccc(-n4ccnc4)cc3)n2)cc1	6.54%
CCOC(=O)c1cc(-c2ccccc2)sc1NC(=O)c1ccc(OC)c(OC)c1	-1.86%
CCN(CC)S(=O)(=O)c1ccc(-c2csc(=Nc3ccccc3OC)n2CC)cc1	-1.01%
COc1cc(NC(=O)c2onc(C)c2Cl)cc(OC)c1OC	-1.44%
CC(C)c1ccccc1OCC(=O)Nc1ccccc1Cl	-0.8%
O=C(CSC1=NC(=O)C(c2ccccc2)C(=O)N1)c1ccccc1 (configuration not stated)	-3.69%
O=C(O)c1c(CNC2CCCc3ccccc32)c2ccccc2n1Cc1ccccc1 (configuration not stated)	-2.12%
CCCCCCCCCCCCCC/C(C(=O)O)=C(\C)C(=O)O	-2.17%
COc1ccc(-c2nc(-c3ccc(NC(=O)c4ccc(Br)o4)cc3)no2)cc1OC	14.8% (active)
Cc1cccc(NC(=O)c2c(-c3ccccc3Cl)noc2C)c1C	0.14%

Compound	activation
CCOc1ccc(-c2nc(CSCC(=O)NCC3CCCO3)c(C)o2)cc1 (configuration not stated)	0.12%
Cc1ccc(Nc2nc(Cl)nc(N3CCOCC3)n2)cc1Cl	-1.69%
O=C(CNc1ccccc1)N/N=C/c1cccc(Oc2ccccc2)c1	-3.18%
CCN1CCC(N(Cc2ccc(F)cc2)C(=O)Nc2ccccc2F)CC1	-1.27%
C(=N\Nc1nnnn1-c1cccc2ccccc12)/c1ccc2c(c1)OCO2	3.7%
O=S(=O)(NCCC12CC3CC(CC(C3)C1)C2)c1cccc2nsnc12	0.9%
Cc1cccc(N2CCN(C(=O)c3ccc(S(=O)(=O)c4ccc(F)cc4)c([N+](=O)[O-])c3)C(C)C2)c1 (configuration not stated)	14.7% (active)
COc1ccc(-c2nc3c(=O)n(C)c4ccccc4c3o2)cc1	-4%
COc1ccc(CCn2c(-c3ccc(Cl)cc3)csc2=Nc2ccc(F)cc2)cc1OC	0.18%
CCNC(=O)C(=O)Nc1ccc(OC)cc1	-1.66%
COc1ccc2nc(N3CCCC(C(=O)NCCCOC(C)C)C3)sc2c1 (configuration not stated)	0.71%
CCC(C(=O)N1CCOCC1)n1c2ccccc2c2cn[nH]c(=O)c21 (configuration not stated)	-3.25%
O=C(COc1ccccc1[N+](=O)[O-])N/N=C/c1ccc(Br)cc1	0.11%
COc1ccc(N2CCN(c3ncnc4sc(C(=O)N5CCC(C(N)=O)(N6CCCCC6)CC5)c(C)c34)CC2)cc1	0.57%
O=C1[C@H]2[C@H]3[C@H](O)[C@H](O)C/C(=N\OCc4ccccc4)[C@H]3CC[C@H]2C(=O)N1C1CCCCC1	-1.69%
COc1cc(S(=O)(=O)N2CCN(c3ccc(C)c(C)c3)CC2)ccc1F	1.41%
CCOC(=O)CCCN(Cc1ccc(F)cc1)S(=O)(=O)c1ccc(F)c(C)c1	0.45%
O=C(O)c1ccc(CN(Cc2ccc(Cl)cc2)C(=S)Nc2ccc(Oc3ccccc3)cc2)cc1	-1.29%
CC(C)c1onc(C(=O)NC2CCCCC2)c1[N+](=O)[O-]	-2.5%
C=CCN1C(=O)/C(=C2\SC(N3CCCCC3)=NC2=O)c2cc(Br)ccc21	2.45%
CCOC(=O)c1nc(NCc2ccccc2)c2ccccc2n1	2.75%
COC(=O)C1=C(N)Oc2c(oc(CO)cc2=O)C1c1c(Cl)cccc1Cl (configuration not stated)	0.48%
CC(C)OCCCNC(=O)CN(c1ccc(OCc2ccccc2)cc1)S(C)(=O)=O	-1.63%

Compound	activation
O=S(=O)(/C=C/c1ccccc1)N1c2ccccc2C=CC1c1c[nH]c2ccccc12 (configuration not stated)	-5.1%
O=C(Cn1c(=O)oc2ccccc21)Nc1cccc(C(F)(F)F)c1	3.85%
Cc1ccc2c(c1)NC(C)(C)c1sn(-c3ccc(C(C)C)cc3)c(=S)c1-2	1.46%
CC1CC(C)CN(C(=O)Cn2cc(C=O)c3ccccc32)C1 (configuration not stated)	0.05%
Cc1c(NC(=O)c2cc(F)cc(F)c2)c(=O)n(-c2ccccc2)n1C	-3.89%
COc1ccc(C(=O)N/N=C/c2ccc(O)cc2O)cc1OC	1.94%
Cc1ccn2c(-c3csc(Nc4ccccc4)n3)c(C)nc2c1	-1.87%
CCc1ccc(C2CC(c3ccccc3)Nc3nc(N)nn32)cc1 (configuration not stated)	3.26%
Cc1ccc(NC(=O)CN(C)S(=O)(=O)c2ccc(Br)cc2)cc1Cl	4.66%
Cc1cc(Nc2ccc(N3CCOCC3)cc2)nc(Nc2ccc(-n3ccnc3)cc2)n1	3.07%
CCOc1ccccc1NC(=S)N(CCOC)C(C)c1ccccn1 (configuration not stated)	-1.68%
O=C(CCCn1c(=O)[nH]c2ccccc2c1=O)NC1CCCC1	-1.75%
CCC(C)OC(=O)C1=C(C)NC(=O)NC1c1cc(Br)ccc1OC (configuration not stated)	1.91%
CCC(C)NC(=O)c1cc2c(=O)oc3ccccc3c2s1 (configuration not stated)	4.04%
Cc1c(Cl)cccc1NS(=O)(=O)c1c(C(C)C)cc(C(C)C)cc1C(C)C	9.78% (active)
COc1ccc(-c2noc(CC(=O)NCCN3CCOCC3)n2)cc1	0.07%
CCC(=O)N1CCc2cc(S(=O)(=O)NCCN(CC)c3ccccc3)ccc21	-1.16%
COc1ccc(NC(=O)N2CCC(CN3CCc4ccccc4C3)CC2)cc1	-2.3%
CCC(C)NC(=O)c1ccc(-n2c(=S)[nH]c3ccccc3c2=O)cc1 (configuration not stated)	0%
CCc1c(C)sc(NC(NC(=O)C(C)C)(C(F)(F)F)C(F)(F)F)c1C#N	-0.12%
CCOC(=O)C1CCCN(c2c(Nc3cccc(C)c3)c(=O)c2=O)C1 (configuration not stated)	-2.19%
CC(C)c1onc(C(=O)Nc2cc(Cl)ccc2O)c1[N+](=O)[O-]	-3.34%
Nc1ccc(C(=O)NCC2COc3ccccc3O2)cc1[N+](=O)[O-] (configuration not stated)	6.14%
